Source: PubChem (Sanford-Burnham Center for Chemical Genomics)
This is a sample that favours compounds with a hit; in the whole collection about 28% have one here.
Mac1 fbg enh: enhancers of human CD11b/CD18 binding to fibrinogen. P05107+P11215. K562 CD11b/CD18 adhesion to fibrinogen, ATPlite luminescence. activation, % at 10 µM. hit rate 0.07% among 93,000. AID 1499;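 active = 10 µM primary screen giving 50% or more activity, confirmed by 40% or more on retest at that dose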
Target sequence (P05107 whole entry, looked up, other chains not shown): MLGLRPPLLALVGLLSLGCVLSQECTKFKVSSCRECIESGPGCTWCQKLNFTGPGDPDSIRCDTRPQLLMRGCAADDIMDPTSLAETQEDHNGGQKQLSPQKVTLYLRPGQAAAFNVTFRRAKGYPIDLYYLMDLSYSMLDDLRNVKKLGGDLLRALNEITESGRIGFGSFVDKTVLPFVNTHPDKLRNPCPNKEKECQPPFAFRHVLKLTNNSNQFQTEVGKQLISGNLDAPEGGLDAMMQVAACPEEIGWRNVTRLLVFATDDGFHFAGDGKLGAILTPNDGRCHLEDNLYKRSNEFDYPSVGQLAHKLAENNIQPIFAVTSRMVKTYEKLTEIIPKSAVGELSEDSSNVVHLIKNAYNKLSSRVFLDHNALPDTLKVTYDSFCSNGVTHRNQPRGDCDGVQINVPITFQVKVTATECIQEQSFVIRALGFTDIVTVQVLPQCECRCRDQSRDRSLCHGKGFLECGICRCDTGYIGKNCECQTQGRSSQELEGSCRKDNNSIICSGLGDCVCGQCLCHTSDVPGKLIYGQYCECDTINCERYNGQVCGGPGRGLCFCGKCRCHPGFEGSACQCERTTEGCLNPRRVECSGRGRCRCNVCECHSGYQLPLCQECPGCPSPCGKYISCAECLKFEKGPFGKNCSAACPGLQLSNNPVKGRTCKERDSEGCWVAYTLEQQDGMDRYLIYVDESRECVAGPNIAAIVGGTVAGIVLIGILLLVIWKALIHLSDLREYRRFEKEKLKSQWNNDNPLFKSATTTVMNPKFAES
CYP2C19 inh: blocks human cytochrome P450 2C19; AID 778; hit rate 21% among 96,000; P33261; inhibition, % at 5 µM; CYP2C19 Supersomes, luciferin-H EGE luminescence, 30 min;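 active = CYP2C19 inhibition above a set limit at 5 µM in the primary screen, cut at about 50% in these data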;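 also: plate controls were negative control wells for no effect and 2.5 mM tranylcypromine positive control for full effect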
Mac1 fbg inh: blocks human CD11b/CD18 adhesion to fibrinogen; inhibition, % at 10 µM; P05107+P11215; K562 CD11b/CD18 adhesion to fibrinogen, ATPlite luminescence; Mn2+ added to activate the integrin; hit rate 0.54% among 93,000;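 active = primary inhibition of 50% or more at 10 µM, then 40% or more on retest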
CYP2C19 activ: increases human CYP2C19 enzyme activity. P33261. activation factor at 5 µM. 96,000 tested, under 10 active. recombinant CYP2C19, luciferin-H EGE luminescence; stronger effect = higher value; 0 = fully inhibited enzyme, 1 = untreated enzyme;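 active = activation factor of at least 2 at 5 µM in the primary screen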;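 also: 0 = wells with 2.5 mM tranylcypromine and 1 = vehicle-only wells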
CYP2C9 activ: increases human cytochrome P450 2C9 activity | P11712 | recombinant CYP2C9, luciferin-H conversion, luminescence; stronger effect = higher value; factor 1 = untreated enzyme, 0 = blocked | activation factor at 5 µM | hit rate 1.4% among 96,000;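 active = activation factor of 2 or more for CYP2C9 at a 5 µM dose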;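 also: 0 = sulfaphenazole-blocked wells and 1 = vehicle-only wells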
CYP2C9 inh: human CYP2C9 inhibition; hit rate 20% among 96,000; AID 777; inhibition, % at 5 µM; CYP2C9 Supersomes, luciferin-H conversion, luminescence; P11712;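 active = blocking of liver enzyme CYP2C9 beyond about 50% at 5 µM, limit read from the data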
An asterisk follows results filed as active.

How did Cc1ccc2[nH]c(C(=O)O)c(NC(=O)CN3CCN(c4cccc(C)c4C)CC3)c2c1 do in these assays?
Mac1 fbg enh: -4.0; CYP2C19 inh: 33.9; Mac1 fbg inh: 0.2; CYP2C19 activ: 0.7; CYP2C9 activ: 0.2; CYP2C9 inh: 82.7*

How did O=C(NC1CCCCCC1)c1ccc(S(=O)(=O)NCc2ccco2)cc1 do in these assays?
Mac1 fbg enh: -3.1; CYP2C19 inh: -1.9; Mac1 fbg inh: -5.0; CYP2C19 activ: 1; CYP2C9 activ: 0.9; CYP2C9 inh: 10.0

Results for O=[N+]([O-])c1cc(-n2cnnn2)ccc1N1CCC(Cc2ccccc2)CC1 ?
CYP2C19 inh: 42.5; CYP2C19 activ: 0.6; CYP2C9 activ: 0.4; CYP2C9 inh: 62.3*

Results for Cc1ccc(N(CC(O)Cn2c3ccccc3c3ccccc32)S(C)(=O)=O)cc1 (stereo not drawn) ?
Mac1 fbg enh: -3.6; CYP2C19 inh: 94.1*; Mac1 fbg inh: 10.6; CYP2C19 activ: 0.1; CYP2C9 activ: 0; CYP2C9 inh: 96.5*

Results for CCOC(=O)CSc1nc(C2CC2)cc(-c2ccc(Cl)cc2)c1C#N ?
Mac1 fbg enh: 8.7; Mac1 fbg inh: 5.5

How did Cc1ccc(Sc2nc(C)cc(C)c2S(C)(=O)=O)cc1 do in these assays?
CYP2C19 inh: 46.6; CYP2C19 activ: 0.5; CYP2C9 activ: 0.4; CYP2C9 inh: 63.6*

What do the screens show for `Cc1ccc(C(C)C)c(OCCn2c(=O)oc3ccccc32)c1`?
Mac1 fbg enh: 7.7; CYP2C19 inh: 92.1*; Mac1 fbg inh: -7.2; CYP2C19 activ: 0.1; CYP2C9 activ: 0.2; CYP2C9 inh: 82.5*

How did CCOC(=O)c1c2n(c3ccc(OC(C)=O)cc13)CCC2 do in these assays?
Mac1 fbg enh: 14.5; CYP2C19 inh: -0.6; Mac1 fbg inh: 1.3; CYP2C19 activ: 1; CYP2C9 activ: 1.1; CYP2C9 inh: -12.6

Results for CCCSc1nnc(C(C)C)n1N ?
Mac1 fbg enh: -3.0; CYP2C19 inh: -15.0; Mac1 fbg inh: 58.3; CYP2C19 activ: 1.1; CYP2C9 activ: 1.1; CYP2C9 inh: -11.3

Results for CCOC(=O)N1CCC(NC(=O)CC(NS(=O)(=O)c2ccc(Cl)cc2)c2ccco2)CC1 (stereo not drawn) ?
Mac1 fbg enh: 5.8; CYP2C19 inh: 59.7*; Mac1 fbg inh: -19.0; CYP2C19 activ: 0.4; CYP2C9 activ: 0.5; CYP2C9 inh: 53.8*

What do the screens show for `CCN(CC(=O)NC(=O)NCc1ccco1)Cc1nc2ccccc2c(=O)[nH]1`?
Mac1 fbg enh: -0.9; CYP2C19 inh: 67.8*; Mac1 fbg inh: -10.9; CYP2C19 activ: 0.3; CYP2C9 activ: 0.6; CYP2C9 inh: 45.0

What do the screens show for `COc1ccc(C(=O)Nc2nc(-c3cccs3)cs2)cc1`?
Mac1 fbg enh: -7.2; CYP2C19 inh: 25.4; Mac1 fbg inh: 92.2; CYP2C19 activ: 0.7; CYP2C9 activ: 0.6; CYP2C9 inh: 41.4

Results for CCN(CC)c1nc2ccccc2nc1C(C#N)C(=O)NCCCOC (stereo not drawn) ?
Mac1 fbg enh: 6.1; CYP2C19 inh: 55.7*; Mac1 fbg inh: -9.4; CYP2C19 activ: 0.4; CYP2C9 activ: 0.2; CYP2C9 inh: 78.6*

How did Cc1cc(C)cc(-n2c(C)cc(C=C(C#N)C#N)c2C)c1 do in these assays?
CYP2C19 inh: 17.1; CYP2C19 activ: 0.8; CYP2C9 activ: 0.6; CYP2C9 inh: 36.6

How did CN1C2C=C(N(CCc3c[nH]c4ccccc34)C(=O)c3ccc(Cl)cc3)CC1CC2 (stereo not drawn) do in these assays?
CYP2C19 inh: 6.7; CYP2C19 activ: 0.9; CYP2C9 activ: 1; CYP2C9 inh: 1.1

Results for OC(COCc1ccc(Cl)cc1)CN1CCN(c2ccccn2)CC1 (stereo not drawn) ?
Mac1 fbg enh: 1.7; Mac1 fbg inh: 5.0

Results for Cc1cc(NC(=O)c2c(F)cccc2Cl)n(-c2nc3ccccc3[nH]2)n1 ?
Mac1 fbg enh: -6.9; CYP2C19 inh: 86.4*; Mac1 fbg inh: 6.2; CYP2C19 activ: 0.1; CYP2C9 activ: 0.1; CYP2C9 inh: 94.8*

Results for CCCCNC(=O)COC(=O)c1cc(F)c(F)cc1Cl ?
Mac1 fbg enh: -1.4; Mac1 fbg inh: 1.9

Results for C=CCOC(=O)C1=C(C)Nc2ncnn2C1c1cc(Br)ccc1F (stereo not drawn) ?
CYP2C19 inh: 21.0; CYP2C19 activ: 0.8; CYP2C9 activ: 0.5; CYP2C9 inh: 46.1

Results for C/C(=N/NC(=O)c1cccs1)c1ccc(NC(=O)COc2ccc(Cl)cc2)cc1 ?
Mac1 fbg enh: -1.9; CYP2C19 inh: -6.8; Mac1 fbg inh: -2.2; CYP2C19 activ: 1.1; CYP2C9 activ: 1; CYP2C9 inh: -1.7

What do the screens show for `COc1cccc(C(=O)Nc2ccc(N3CCN(S(C)(=O)=O)CC3)cc2)c1`?
Mac1 fbg enh: -2.4; CYP2C19 inh: -9.9; Mac1 fbg inh: -40.3; CYP2C19 activ: 1.1; CYP2C9 activ: 1.1; CYP2C9 inh: -8.6

Results for CC1=NNC(=O)C1CCC(=O)N/N=C\c1ccccc1[N+](=O)[O-] (stereo not drawn) ?
CYP2C19 inh: 10.1; CYP2C19 activ: 0.9; CYP2C9 activ: 1; CYP2C9 inh: 0.9

Results for O=C(NCc1ccccc1)C(c1ccncc1)N(C(=O)c1csnn1)C1CC1 (stereo not drawn) ?
CYP2C19 inh: 44.7; CYP2C19 activ: 0.6; CYP2C9 activ: 0.8; CYP2C9 inh: 15.5

Results for CC(C)N(C(=O)c1ccccc1-c1ccccc1)C(C)C ?
Mac1 fbg enh: -2.3; CYP2C19 inh: 25.8; Mac1 fbg inh: 12.5; CYP2C19 activ: 0.7; CYP2C9 activ: 0.8; CYP2C9 inh: 20.0

How did O=C(Oc1c(Cl)cc(Cl)c2cccnc12)N1CCCCC1 do in these assays?
Mac1 fbg enh: -1.6; CYP2C19 inh: 64.5*; Mac1 fbg inh: -13.9; CYP2C19 activ: 0.4; CYP2C9 activ: 0.5; CYP2C9 inh: 54.2*

What do the screens show for `CC(C)(C)C(=O)Nc1nc(-c2ccc3c(c2)OCO3)cs1`?
Mac1 fbg enh: -1.2; CYP2C19 inh: 92.5*; Mac1 fbg inh: 5.9; CYP2C19 activ: 0.1; CYP2C9 activ: 0.1; CYP2C9 inh: 94.5*

Results for CN(c1ccc(C(=O)NCCc2ccccc2)cc1)S(C)(=O)=O ?
Mac1 fbg enh: -5.2; CYP2C19 inh: 12.3; Mac1 fbg inh: 1.1; CYP2C19 activ: 0.9; CYP2C9 activ: 1; CYP2C9 inh: 3.6

What do the screens show for `COC(=O)C1=C(C(=O)OC)SC(=C2C(=S)C(C)(C)N(C(=O)C3CC3)c3ccccc32)S1`?
Mac1 fbg enh: -1.6; CYP2C19 inh: 69.4*; Mac1 fbg inh: 2.8; CYP2C19 activ: 0.3; CYP2C9 activ: 0.2; CYP2C9 inh: 77.7*

What do the screens show for `Cc1cc(N2CCC(C(=O)NC3CC3)CC2)nc(-c2ccccc2)n1`?
Mac1 fbg enh: -5.0; CYP2C19 inh: 37.3; Mac1 fbg inh: -9.4; CYP2C19 activ: 0.6; CYP2C9 activ: 0.9; CYP2C9 inh: 6.3
